Source: PubChem BioAssay (NCI)
Values joined by “and” are separate entries in the source; they are usually repeats but may differ in a detail not shown here. Identical values can stand only once. Compounds without any hit were thinned out: in the full panel of roughly 79,000, 15% have a hit. Unmarked numbers belong to inactive results. Active and inactive are the calls of the source. Cut-off read from the data, not from the text of the source: active = growth inhibition above about 70%; inactive = the rest.

Experiments:
[1] = NCI Yeast Anticancer Drug Screen. Data for the rad50 strain (AID 155);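 note: 0% = growth of vehicle-only cultures of the same strain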; conditions: S. cerevisiae rad50 strain growth inhibition, stronger effect = higher value
How it was run: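 Readout: growth inhibition relative to vehicle-treated cultures. Compound exposure was carried out in a genetically defined yeast strain deficient in DNA damage repair.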

[2] = NCI Yeast Anticancer Drug Screen. Data for the mec2-1 strain (AID 157); conditions: S. cerevisiae mec2-1 strain, stronger effect = higher value
How it was run: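 Growth inhibition is read against vehicle-treated controls after compound exposure of the mec2-1 yeast strain, which is defective in DNA damage repair or cell cycle control.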

[3] = NCI Yeast Anticancer Drug Screen. Data for the sgs1 mgt1 strain (AID 161);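 note: 0% = growth of cultures given vehicle only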; conditions: S. cerevisiae sgs1 mgt1 strain, stronger effect = higher value
How it was run: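 Percent growth inhibition was derived by comparing compound-exposed mutant yeast with vehicle-exposed cultures. The strain carries alterations in DNA damage repair.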

[4] = NCI Yeast Anticancer Drug Screen. Data for the cln2 rad14 strain (AID 165);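 note: 0% = growth equal to vehicle treated cultures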; conditions: S. cerevisiae cln2 rad14 strain, stronger effect = higher value
How it was run: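 Growth inhibition, relative to vehicle-treated controls, is the read-out. The test organism is a yeast strain with defined genetic alterations, cln2 rad14.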

[5] = NCI Yeast Anticancer Drug Screen. Data for the bub3 strain (AID 167); conditions: S. cerevisiae bub3 mutant strain, stronger effect = higher value
How it was run: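 Readout: yeast growth inhibition, expressed relative to vehicle-only wells. The test organism is a mutant strain from a panel with lesions in DNA repair or checkpoint genes.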

[6] = NCI Yeast Anticancer Drug Screen. Data for the mlh1 rad18 strain (AID 175); conditions: S. cerevisiae mlh1 rad18 strain growth inhibition, stronger effect = higher value
How it was run: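 Cells of a genetically altered yeast strain, deficient in DNA damage repair, were treated with compound. Their growth was then compared with that of vehicle-treated cultures to give inhibition.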

[7] = at 5.0 µM (retest, dose inferred, filed as 0.5)
[8] = at 50.0 µM (retest, dose inferred, filed as 5.0)

Structure (SMILES) | growth inhibition [1, 7] | growth inhibition [1, 8] | growth inhibition ([1]; at 50.0 µM) | growth inhibition [2, 7] | growth inhibition [2, 8] | growth inhibition ([2]; at 50.0 µM) | growth inhibition [3, 7] [%] | growth inhibition [3, 8] | growth inhibition ([3]; at 50.0 µM) | growth inhibition [4, 7] | growth inhibition [4, 8] | growth inhibition ([4]; at 50.0 µM) | growth inhibition [5, 7] | growth inhibition [5, 8] | growth inhibition ([5]; at 50.0 µM) | growth inhibition [6, 7] | growth inhibition [6, 8] | growth inhibition ([6]; at 50.0 µM)
COc1cc(CNC(=O)CCCCCCCCCCSC#N)ccc1O | 6% | 59% | 82.1% (active) | 5% | 43% | 85.2% (active) | 7 | 77% (active) | 83.6% (active) | 1% | 76% (active) | 81% (active) | 0% | 82% (active) | 86.7% (active) | 20% | 73% (active) | 81.2% (active)
O=C(Nc1ccccc1)OCCN=c1c2ccccc2ccc2ccccc12 | 6% | 84% (active) | 84% (active) | -1% | 71% (active) | 90.5% (active) | 7 | 48% | 88.2% (active) | -15% | 68% | 82.7% (active) | 5% | 78% (active) | 90% (active) | 5% | 92% (active) | 87.2% (active)
O=C(c1ccc([N+](=O)[O-])cc1)c1[nH]c2ccccc2c(=O)c1-c1ccccc1 | -2% | 96% (active) | 98% (active) | 14% | 99% (active) | 99% (active) | 0 | 99% (active) | 98.6% (active) | -3% | 95% (active) | 98.6% (active) | -2% | 98% (active) | 98.7% (active) | 25% | 99% (active) | 99% (active)
CC(C)(C)c1ccc2c(c1)C(O)(c1ccccc1)C1OC1(C(C)(C)C)C2=O (stereo not given) | 10% | 85% (active) | 96.2% (active) | 9% | 82% (active) | 94.5% (active) | 16 | 82% (active) | 79.3% (active) | 4% | 87% (active) | 91.7% (active) | -3% | 88% (active) | 94.7% (active) | 31% | 91% (active) | 93.2% (active)
CC1(C)CC(=O)C(CC2C(=O)c3ccccc3C2=O)C(=O)C1C(=O)C(=O)Nc1cccc2ccc(O)cc12 (stereo not given) | 28% | 48% | 7.85% | 25% | 23% | -13.3% | 10 | 39% | -8.6% | 22% | 39% | -7.7% | 30% | 36% | -31.9% | 32% | 52% | -30.2%
CN(O)C(=S)c1ccccc1 | 50% | 87% (active) | 91.7% (active) | 43% | 73% (active) | 93.3% (active) | 55 | 99% (active) | 92.5% (active) | 41% | 99% (active) | 89.6% (active) | 95% (active) | 99% (active) | 91.8% (active) | 36% | 67% | 86.7% (active)
CCC[n+]1ccc(/C=N\NC(N)=S)c2ccccc21 | 22% | 38% | 38.2% | 19% | 36% | -16.4% | 21 | 38% | 6.2% | 9% | 34% | 5.25% | 15% | 42% | -6.7% | 17% | 33% | -41.6%
C(=C\N1CCCCC1)/c1nnnn1-c1ccccc1 | -23% | 6% | 34.5% | -18% | -21% | 54.1% | -31 | -18% | 71.9% (active) | -17% | -22% | 11.8% | -29% | -31% | 54.6% | -4% | 1% | 72.7% (active)
Cc1ccc(S(=O)(=O)OCC(O)C(O)COS(=O)(=O)c2ccc(C)cc2)cc1 (stereo not given) | – | – | 35.8% and -13.8% and 12.6% | – | – | -10.2% and -4.45% and -13.8% | – | – | 25.3% and -27.6% and -5.9% | – | – | 11.1% and -21.9% and -13.5% | – | – | 9.15% and -12.4% and 6.35% | – | – | 26.1% and -1.9% and -2.9%
CN=S(=O)(OCCCCOS(=O)(=NC)c1ccccc1)c1ccccc1 (stereo not given) | 16% | 26% | 47.6% | – | – | – | 20 | 28% | -18.1% | 8% | 10% | -12.4% | 11% | 10% | -29.3% | 39% | 40% | -52.3%
O=c1c(Cc2c[nH]c3ccccc23)coc2ccccc12 | – | – | – | 8% | 91% (active) | 7.85% | 3 | 84% (active) | 51.1% | 10% | 92% (active) | -69.5% | 9% | 98% (active) | 14.1% | 0% | 95% (active) | 21.8%
O=S1(=O)CC=C1c1ccccc1 | 8% | 78% (active) | 96.3% (active) | – | – | – | 7 | 89% (active) | 94.8% (active) | 5% | 61% | 73.8% (active) | 2% | 84% (active) | 95.2% (active) | 2% | 92% (active) | 97.7% (active)
CC1(c2ccc(Cl)cc2)OC(=O)C(=Cc2ccc([N+](=O)[O-])s2)C(=O)O1 (stereo not given) | – | – | – | 15% | 99% (active) | 40.4% | 49 | 99% (active) | 88.9% (active) | 44% | 99% (active) | 52.4% | 45% | 99% (active) | 84.7% (active) | 18% | 82% (active) | 92.9% (active)
CCCCC(Oc1cc(C(C)(C)C)c(O)c(C(C)(C)C)c1)C(=O)O (stereo not given) | 21% | 68% | 99.1% (active) | – | – | – | 35 | 97% (active) | 99.5% (active) | 49% | 95% (active) | 99% (active) | 3% | 97% (active) | 99.2% (active) | 27% | 97% (active) | 98.9% (active)
CCCCCCCCCCCCCCCCCC[N+]1(CC)CCCCC1 | 99% (active) | 99% (active) | 90.3% (active) | 99% (active) | 99% (active) | 91.2% (active) | – | – | – | 99% (active) | 99% (active) | 90.2% (active) | 99% (active) | 99% (active) | 90.4% (active) | 99% (active) | 99% (active) | 89.2% (active)
Cc1ccc(C(CN)(CCBr)c2ccc(C)cc2)cc1 | 63% | 99% (active) | 99.5% (active) | – | – | – | 59 | 99% (active) | 99.7% (active) | 19% | 90% (active) | 99.4% (active) | 36% | 91% (active) | 99% (active) | 92% (active) | 98% (active) | 99.5% (active)
Brc1ccc(N=Nc2ccc(-c3ccc[cH-]3)cc2)cc1.[Fe+2].c1cc[cH-]c1 | – | – | – | 4% | 1% | 6.65% | 7 | -14% | 6.3% | 8% | 11% | 5.75% | 6% | 9% | 45.4% | -2% | 1% | 14.7%
N=C(N)Sc1ccc([N+](=O)[O-])cc1Cl | – | – | – | 35% | 96% (active) | 86.8% (active) | 56 | 97% (active) | 90.3% (active) | 36% | 89% (active) | 84.5% (active) | 40% | 59% | 86.2% (active) | 63% | 96% (active) | 85.7% (active)
CCN(CC)CCNc1ccc2nnn3c4ccccc4c(=O)c1c23 | -2% | 63% | 30.8% | – | – | – | 0 | -4% | 9.3% | -1% | 39% | 21.1% | -10% | 19% | 10.2% | -1% | -3% | 81.2% (active)
OC1CCN(c2c3ccccc3nc3ccccc23)CC1 | – | – | – | 7% | 67% | 11.4% | 32 | 94% (active) | 2.65% | 24% | 23% | 37.4% | 1% | 19% | 5.55% | 8% | 81% (active) | 15%
CCCCC(/C=N\NC(=O)c1ccc[n+](C)c1)=C/c1ccccc1 | 18% | 1% | 88.3% (active) | – | – | – | -6 | -3% | 88.7% (active) | -2% | -5% | 18.5% | -4% | -7% | 94.5% (active) | -1% | 16% | 90.6% (active)
